Tests used:
Assay in all cases: log2 ratio of Biotin-Ahx-Ub-VS probe labelling (fragment/DMSO); higher = less target engagement (more negative = stronger competition), active = hit call of the paper (q ≤ 0.05, log2 ratio ≤ -1)
Conditions in all cases: compound concentration: 200 uM; treatment time: 3 h
[1] = biological target: T1, USP19 (UniProt O94966)
T1 sequence (whole entry): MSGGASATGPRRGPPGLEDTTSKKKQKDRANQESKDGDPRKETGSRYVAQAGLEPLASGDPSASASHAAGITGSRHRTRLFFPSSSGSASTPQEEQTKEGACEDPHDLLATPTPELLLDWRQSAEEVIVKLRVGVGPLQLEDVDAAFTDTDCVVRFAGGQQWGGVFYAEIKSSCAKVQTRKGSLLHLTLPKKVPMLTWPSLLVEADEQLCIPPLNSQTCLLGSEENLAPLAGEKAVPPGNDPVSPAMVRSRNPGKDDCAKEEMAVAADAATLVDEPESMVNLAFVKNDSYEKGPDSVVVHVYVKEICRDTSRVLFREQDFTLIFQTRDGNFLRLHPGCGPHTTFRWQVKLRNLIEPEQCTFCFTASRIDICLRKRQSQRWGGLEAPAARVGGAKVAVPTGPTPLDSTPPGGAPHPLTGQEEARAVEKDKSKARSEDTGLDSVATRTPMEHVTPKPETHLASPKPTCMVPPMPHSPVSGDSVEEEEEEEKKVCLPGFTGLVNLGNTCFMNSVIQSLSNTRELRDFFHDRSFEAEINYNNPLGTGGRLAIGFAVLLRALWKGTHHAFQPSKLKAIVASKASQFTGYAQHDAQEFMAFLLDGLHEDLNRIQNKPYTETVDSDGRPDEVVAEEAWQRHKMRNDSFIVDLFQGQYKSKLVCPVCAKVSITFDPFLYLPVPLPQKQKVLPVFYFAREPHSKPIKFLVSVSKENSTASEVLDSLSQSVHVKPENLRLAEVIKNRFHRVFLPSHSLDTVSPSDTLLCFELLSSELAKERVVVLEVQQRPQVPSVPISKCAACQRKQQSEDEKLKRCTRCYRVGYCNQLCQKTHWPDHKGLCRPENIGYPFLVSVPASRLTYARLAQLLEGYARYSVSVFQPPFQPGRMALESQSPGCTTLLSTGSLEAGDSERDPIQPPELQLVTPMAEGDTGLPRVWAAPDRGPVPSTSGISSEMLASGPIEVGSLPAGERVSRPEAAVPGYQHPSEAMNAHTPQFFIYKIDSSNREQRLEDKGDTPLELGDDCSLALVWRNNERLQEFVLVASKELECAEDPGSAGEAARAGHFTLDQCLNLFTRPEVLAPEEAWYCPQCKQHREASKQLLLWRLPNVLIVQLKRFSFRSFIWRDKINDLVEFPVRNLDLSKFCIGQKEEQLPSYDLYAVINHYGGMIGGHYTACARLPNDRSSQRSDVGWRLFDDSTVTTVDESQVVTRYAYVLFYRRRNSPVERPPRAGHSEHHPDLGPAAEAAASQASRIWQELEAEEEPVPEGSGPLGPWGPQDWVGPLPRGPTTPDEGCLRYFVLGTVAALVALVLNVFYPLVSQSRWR
How it was run: (§1)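 Labelling with Biotin-Ahx-Ub-VS (0.5 µM final, 1 h) followed a 3 h triplicate treatment of HEK293T lysate (495 µg per sample, Tris/CHAPS/IGEPAL buffer with protease inhibitors) with fragment at 200 µM or vehicle. Labelled DUBs were NeutrAvidin-enriched, digested with LysC and trypsin, and run by diaPASEF LC-MS/MS. The values, average log2 fragment/vehicle ratios by unpaired t-test, come from global-median-normalised Spectronaut label-free quantities. Proteins with ≥2 unique peptides were used.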

[2] = biological target: T2, USP22 (UniProt Q9UPT9)
T2 sequence (whole entry): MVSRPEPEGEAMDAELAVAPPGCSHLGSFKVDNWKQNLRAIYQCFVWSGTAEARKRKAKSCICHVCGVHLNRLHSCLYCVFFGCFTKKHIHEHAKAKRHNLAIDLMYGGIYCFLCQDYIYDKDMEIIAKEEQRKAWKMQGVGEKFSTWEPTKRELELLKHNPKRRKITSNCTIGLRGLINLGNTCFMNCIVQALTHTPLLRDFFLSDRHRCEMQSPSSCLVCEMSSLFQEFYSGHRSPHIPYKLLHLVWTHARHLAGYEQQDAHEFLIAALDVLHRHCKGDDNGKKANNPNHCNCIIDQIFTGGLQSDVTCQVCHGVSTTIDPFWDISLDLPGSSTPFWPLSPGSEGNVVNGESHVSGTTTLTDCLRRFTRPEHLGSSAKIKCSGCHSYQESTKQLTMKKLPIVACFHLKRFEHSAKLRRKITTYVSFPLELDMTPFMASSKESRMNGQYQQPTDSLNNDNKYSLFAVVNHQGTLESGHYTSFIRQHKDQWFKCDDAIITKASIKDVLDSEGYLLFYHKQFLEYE
How it was run: as §1

[3] = biological target: USP24 (UniProt Q9UPU5)
Chain of USP24 (Q9UPU5 whole entry): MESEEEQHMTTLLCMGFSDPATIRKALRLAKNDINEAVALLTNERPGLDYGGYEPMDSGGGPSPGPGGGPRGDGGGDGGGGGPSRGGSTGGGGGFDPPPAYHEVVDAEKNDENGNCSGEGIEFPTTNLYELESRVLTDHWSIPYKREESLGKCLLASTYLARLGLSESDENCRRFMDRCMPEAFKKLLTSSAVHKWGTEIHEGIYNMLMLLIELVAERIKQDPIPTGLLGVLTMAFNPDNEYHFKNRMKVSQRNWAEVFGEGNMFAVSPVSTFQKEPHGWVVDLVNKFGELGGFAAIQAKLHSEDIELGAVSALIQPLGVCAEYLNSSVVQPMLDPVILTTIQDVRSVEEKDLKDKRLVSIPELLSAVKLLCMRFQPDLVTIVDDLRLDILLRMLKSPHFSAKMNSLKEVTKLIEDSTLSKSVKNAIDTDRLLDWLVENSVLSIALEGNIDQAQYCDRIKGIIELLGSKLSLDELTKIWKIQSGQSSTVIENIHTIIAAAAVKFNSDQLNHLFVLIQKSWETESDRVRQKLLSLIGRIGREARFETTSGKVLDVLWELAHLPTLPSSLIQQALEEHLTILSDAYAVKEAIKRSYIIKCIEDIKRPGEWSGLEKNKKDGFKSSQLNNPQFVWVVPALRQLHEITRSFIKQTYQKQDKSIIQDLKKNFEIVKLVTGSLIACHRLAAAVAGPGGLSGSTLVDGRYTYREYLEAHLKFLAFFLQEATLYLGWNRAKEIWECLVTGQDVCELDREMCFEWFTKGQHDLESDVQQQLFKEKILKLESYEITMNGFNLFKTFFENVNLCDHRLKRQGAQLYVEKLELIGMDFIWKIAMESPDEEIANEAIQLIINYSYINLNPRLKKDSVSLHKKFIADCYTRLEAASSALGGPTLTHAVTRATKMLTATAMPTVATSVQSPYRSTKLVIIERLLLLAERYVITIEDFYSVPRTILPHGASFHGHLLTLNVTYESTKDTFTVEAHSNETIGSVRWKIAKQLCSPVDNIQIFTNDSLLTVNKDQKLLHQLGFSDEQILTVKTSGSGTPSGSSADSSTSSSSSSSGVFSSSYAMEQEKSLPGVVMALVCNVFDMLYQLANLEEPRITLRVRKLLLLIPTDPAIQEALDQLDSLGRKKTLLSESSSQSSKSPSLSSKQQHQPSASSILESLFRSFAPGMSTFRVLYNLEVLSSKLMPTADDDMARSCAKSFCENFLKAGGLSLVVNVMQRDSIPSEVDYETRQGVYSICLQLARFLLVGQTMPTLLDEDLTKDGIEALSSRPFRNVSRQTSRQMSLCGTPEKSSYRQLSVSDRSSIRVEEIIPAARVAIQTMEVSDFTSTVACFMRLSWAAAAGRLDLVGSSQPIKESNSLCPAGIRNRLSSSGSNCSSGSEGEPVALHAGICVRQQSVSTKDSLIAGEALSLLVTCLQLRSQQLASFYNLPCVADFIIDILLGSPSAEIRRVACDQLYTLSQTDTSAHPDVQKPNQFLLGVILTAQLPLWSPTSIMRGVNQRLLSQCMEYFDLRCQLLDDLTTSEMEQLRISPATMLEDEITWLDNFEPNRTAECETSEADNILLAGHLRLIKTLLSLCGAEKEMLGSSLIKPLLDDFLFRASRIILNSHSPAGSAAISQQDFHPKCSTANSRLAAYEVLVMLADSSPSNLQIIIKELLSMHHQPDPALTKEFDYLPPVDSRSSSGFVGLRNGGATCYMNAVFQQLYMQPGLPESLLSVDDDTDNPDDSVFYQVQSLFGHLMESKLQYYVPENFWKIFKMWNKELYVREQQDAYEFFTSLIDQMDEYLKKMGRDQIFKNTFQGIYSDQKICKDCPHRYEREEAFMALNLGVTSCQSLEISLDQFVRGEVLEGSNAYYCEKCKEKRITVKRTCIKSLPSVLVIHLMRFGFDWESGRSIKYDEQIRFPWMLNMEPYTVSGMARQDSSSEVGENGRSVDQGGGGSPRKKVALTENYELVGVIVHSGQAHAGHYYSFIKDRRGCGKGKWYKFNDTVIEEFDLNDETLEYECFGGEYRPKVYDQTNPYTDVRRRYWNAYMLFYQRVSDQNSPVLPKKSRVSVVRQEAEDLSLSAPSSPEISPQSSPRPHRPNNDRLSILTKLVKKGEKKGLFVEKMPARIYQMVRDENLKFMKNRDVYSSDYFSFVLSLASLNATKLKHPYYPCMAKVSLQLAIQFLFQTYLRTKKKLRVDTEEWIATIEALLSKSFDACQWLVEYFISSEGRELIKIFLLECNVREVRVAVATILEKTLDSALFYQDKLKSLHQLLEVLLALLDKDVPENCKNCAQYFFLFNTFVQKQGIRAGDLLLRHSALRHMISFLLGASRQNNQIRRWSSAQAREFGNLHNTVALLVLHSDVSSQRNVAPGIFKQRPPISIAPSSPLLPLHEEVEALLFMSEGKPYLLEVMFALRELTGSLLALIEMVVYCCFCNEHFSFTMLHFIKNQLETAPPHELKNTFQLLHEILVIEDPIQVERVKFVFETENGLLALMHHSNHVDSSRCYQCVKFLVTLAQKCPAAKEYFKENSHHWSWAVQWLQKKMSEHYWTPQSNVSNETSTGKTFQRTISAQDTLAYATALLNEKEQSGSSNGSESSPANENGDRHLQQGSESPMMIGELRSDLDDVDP
How it was run: as §1

[4] = biological target: T3, USP25 (UniProt Q9UHP3)
T3 sequence (whole entry): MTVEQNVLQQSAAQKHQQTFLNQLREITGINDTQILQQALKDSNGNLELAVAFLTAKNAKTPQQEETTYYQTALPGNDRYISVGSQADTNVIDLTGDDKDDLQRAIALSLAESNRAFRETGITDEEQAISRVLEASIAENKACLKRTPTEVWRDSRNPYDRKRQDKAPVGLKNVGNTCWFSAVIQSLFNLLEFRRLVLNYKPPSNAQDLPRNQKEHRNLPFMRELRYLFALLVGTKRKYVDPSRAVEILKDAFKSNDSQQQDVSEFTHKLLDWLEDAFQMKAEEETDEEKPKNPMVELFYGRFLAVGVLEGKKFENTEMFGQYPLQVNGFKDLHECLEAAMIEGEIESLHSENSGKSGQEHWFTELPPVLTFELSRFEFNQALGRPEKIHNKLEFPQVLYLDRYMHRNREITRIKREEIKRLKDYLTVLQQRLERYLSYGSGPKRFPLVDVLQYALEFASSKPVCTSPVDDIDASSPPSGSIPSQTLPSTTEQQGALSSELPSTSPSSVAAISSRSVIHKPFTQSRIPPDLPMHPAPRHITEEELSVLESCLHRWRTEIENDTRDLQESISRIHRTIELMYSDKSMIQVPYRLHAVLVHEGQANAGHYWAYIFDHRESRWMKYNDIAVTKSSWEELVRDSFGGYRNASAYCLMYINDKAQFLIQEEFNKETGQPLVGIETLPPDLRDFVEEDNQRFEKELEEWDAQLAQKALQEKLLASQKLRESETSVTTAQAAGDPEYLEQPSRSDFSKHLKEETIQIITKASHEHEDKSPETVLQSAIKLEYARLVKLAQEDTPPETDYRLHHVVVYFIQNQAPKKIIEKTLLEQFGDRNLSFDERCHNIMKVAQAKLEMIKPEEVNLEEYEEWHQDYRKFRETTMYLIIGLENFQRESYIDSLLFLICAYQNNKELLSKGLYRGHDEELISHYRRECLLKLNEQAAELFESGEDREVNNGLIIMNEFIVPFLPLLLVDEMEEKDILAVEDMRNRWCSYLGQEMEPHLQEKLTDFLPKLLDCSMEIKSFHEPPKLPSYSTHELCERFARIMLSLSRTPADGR
How it was run: as §1

[5] = biological target: T4, USP28 (UniProt Q96RU2)
T4 sequence (whole entry): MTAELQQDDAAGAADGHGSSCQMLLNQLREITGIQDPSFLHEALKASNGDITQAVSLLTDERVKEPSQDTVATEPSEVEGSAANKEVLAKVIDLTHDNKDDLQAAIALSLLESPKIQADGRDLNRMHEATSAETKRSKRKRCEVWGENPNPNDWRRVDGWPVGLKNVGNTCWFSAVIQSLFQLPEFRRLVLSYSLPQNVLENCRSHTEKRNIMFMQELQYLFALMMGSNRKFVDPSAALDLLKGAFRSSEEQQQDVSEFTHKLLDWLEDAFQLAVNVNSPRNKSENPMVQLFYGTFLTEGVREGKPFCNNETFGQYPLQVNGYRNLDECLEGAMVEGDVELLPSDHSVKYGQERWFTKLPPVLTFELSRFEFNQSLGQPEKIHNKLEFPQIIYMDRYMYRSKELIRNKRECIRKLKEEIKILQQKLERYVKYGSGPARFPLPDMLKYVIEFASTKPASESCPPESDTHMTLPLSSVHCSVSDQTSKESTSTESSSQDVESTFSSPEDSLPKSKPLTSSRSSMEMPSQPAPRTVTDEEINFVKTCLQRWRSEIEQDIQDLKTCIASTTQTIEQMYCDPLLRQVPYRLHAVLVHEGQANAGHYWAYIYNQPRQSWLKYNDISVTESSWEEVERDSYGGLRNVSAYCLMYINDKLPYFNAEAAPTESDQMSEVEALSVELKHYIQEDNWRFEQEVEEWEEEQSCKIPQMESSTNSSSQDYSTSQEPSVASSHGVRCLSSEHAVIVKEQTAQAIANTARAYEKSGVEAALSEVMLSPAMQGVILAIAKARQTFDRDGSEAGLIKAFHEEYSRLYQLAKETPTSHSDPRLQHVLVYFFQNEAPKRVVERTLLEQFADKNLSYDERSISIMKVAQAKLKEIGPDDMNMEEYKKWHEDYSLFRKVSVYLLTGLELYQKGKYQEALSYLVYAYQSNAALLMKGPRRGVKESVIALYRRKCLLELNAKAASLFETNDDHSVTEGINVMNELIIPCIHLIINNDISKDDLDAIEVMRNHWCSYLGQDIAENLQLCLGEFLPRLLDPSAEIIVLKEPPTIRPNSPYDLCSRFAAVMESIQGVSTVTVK
How it was run: as §1

Measured: log2 ratio of Biotin-Ahx-Ub-VS probe labelling

Cc1ccccc1OCC(=O)N1CCN(C(=O)CCl)CC1
inactive: [1] -0.401 | [2] 0.0214 | [3] -0.309 | [4] -0.0662 | [5] -0.249

Reference: the supplement of paper PMC11732987, “Enantioselective OTUD7B fragment discovery through chemoproteomics screening and high-throughput optimisation” (Communications Chemistry, 2025)
